Results reported in PubChem BioAssay (EPA / NIEHS).
Some structures have more than one record in an assay (separate samples or runs), and their calls can disagree. Activity calls are given as the source filed them. The calls were made as follows: active = hit-call score of the fitted dose curve at least 0.9, where 1 is the maximum; inactive = score below 0.9.

Columns and labels:
[1] = read-out: Urokinase-type plasminogen activator receptor (uPAR), PLAUR (gene 5329); test: BSK_4H_uPAR: BioMAP Diversity Plus: 4H Assay for Urokinase-type plasminogen activator receptor (uPAR) Biomarker Activity (AID 2283030); conditions: primary human endothelial cells (HUVEC); actives raise or lower the signal
Outline: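 HUVEC, 24 h post-dose; uPAR by ELISA; bidirectional fit vs DMSO baseline.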

[2] = read-out: Vascular endothelial growth factor receptor 2 (Homo sapiens) (UniProt P35968); test: BSK_4H_VEGFRII: BioMAP Diversity Plus: 4H Assay for Vascular endothelial growth factor receptor 2 (VEGFR2) Biomarker Activity (AID 2283031); conditions: primary human endothelial cells (HUVEC); actives raise or lower the signal;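 as to AC50: cell-surface VEGFR2 protein level quantified by ELISA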
Outline: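 HUVEC (human primary), 4H system; 24 h post-dose; VEGFRII by ELISA; bidirectional curve fit vs DMSO baseline; gain or loss of signal scored.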

[3] = read-out: Human Leukocyte Antigen - DR isotype (HLADR), HLA-DRA (gene 3122); test: BSK_BE3C_HLADR: BioMAP Diversity Plus: BE3C Assay for Human Leukocyte Antigen - DR isotype (HLADR) Biomarker Activity (AID 2283032); conditions: primary human bronchial epithelial cells; actives raise or lower the signal
Outline: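 Human primary bronchial epithelial cells in the BE3C system were exposed to chemicals for 24 h, after which HLA-DR levels were quantified by ELISA. Activity was fitted bidirectionally, gain or loss of signal, against DMSO as negative control and baseline.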

[4] = read-out: Vascular cell adhesion molecule 1 (VCAM1), VCAM1 (gene 7412); test: BSK_4H_VCAM1: BioMAP Diversity Plus: 4H Assay for Vascular cell adhesion molecule 1 (VCAM1) Biomarker Activity (AID 2283033); conditions: primary human endothelial cells (HUVEC); actives raise or lower the signal
Outline: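 Primary human umbilical vein endothelial cells were exposed to chemicals for 24 h, after which VCAM-1 was quantified by ELISA. Responses were fitted bidirectionally against DMSO as negative control and activity baseline.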

[5] = read-out: Interferon-gamma inducible Protein 10 (IP10), CXCL10 (gene 3627); test: BSK_BE3C_IP10: BioMAP Diversity Plus: BE3C Assay for Interferon-gamma inducible Protein 10 (IP10) Biomarker Activity (AID 2283034); conditions: primary human bronchial epithelial cells; actives raise or lower the signal
Outline: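 Human primary bronchial epithelial cells were exposed to chemicals for 24 hours, after which IP-10 levels were measured by ELISA. Data were fitted bidirectionally against DMSO, which served as the negative control and activity baseline.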

[6] = read-out: Plasminogen activator inhibitor-1 (PAI1), SERPINE1 (gene 5054); test: BSK_BE3C_PAI1: BioMAP Diversity Plus: BE3C Assay for Plasminogen activator inhibitor-1 (PAI1) Biomarker Activity (AID 2283037); conditions: primary human bronchial epithelial cells; actives raise or lower the signal
Outline: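 Human primary bronchial epithelial cells were exposed to chemical for 24 h, then PAI-1 was quantified by ELISA. Activity was fitted bidirectionally relative to the DMSO negative control baseline.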

[7] = read-out: urokinase plasminogen activator (uPA), PLAU (gene 5328); test: BSK_BE3C_uPA: BioMAP Diversity Plus: BE3C Assay for urokinase plasminogen activator (uPA) Biomarker Activity (AID 2283038); conditions: primary human bronchial epithelial cells; actives raise or lower the signal
Outline: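 ELISA read-out of uPA in human lung primary bronchial epithelial cultures, 24 h post-dosing. Gain or loss of signal fitted bidirectionally relative to DMSO baseline; cytotoxicity checked in parallel cultures via SRB total protein stain.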

[8] = read-out: Urokinase-type plasminogen activator receptor (uPAR), PLAUR (gene 5329); test: BSK_BE3C_uPAR: BioMAP Diversity Plus: BE3C Assay for Urokinase-type plasminogen activator receptor (uPAR) Biomarker Activity (AID 2283039); conditions: primary human bronchial epithelial cells; actives raise or lower the signal
Outline: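 Primary human bronchial epithelial cells were dosed with chemical and harvested 24 h later; uPAR was quantified by ELISA. Activity was fitted bidirectionally against DMSO as negative control and baseline.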

[9] = read-out: Interleukin-6 (IL6), IL6 (gene 3569); test: BSK_CASM3C_IL6: BioMAP Diversity Plus: CASM3C Assay for Interleukin-6 (IL6) Biomarker Activity for (AID 2283040); conditions: primary human coronary artery smooth muscle cells; actives raise or lower the signal
[10] = read-out: Tissue plasminogen activator (tPA), PLAT (gene 5327); test: BSK_BE3C_tPA: BioMAP Diversity Plus: BE3C Assay for Tissue plasminogen activator (tPA) Biomarker Activity (AID 2283041); conditions: primary human bronchial epithelial cells; actives raise or lower the signal
Outline: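 Human primary bronchial epithelial cells were dosed with chemical and tPA biomarker levels measured by ELISA 24 hours later. Activity was fitted bidirectionally against DMSO as negative control and baseline.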

[11] = read-out: Interleukin-8 (IL8), CXCL8 (gene 3576); test: BSK_CASM3C_IL8: BioMAP Diversity Plus: CASM3C Assay for Interleukin-8 (IL8) Biomarker Activity (AID 2283042); conditions: primary human coronary artery smooth muscle cells; actives raise or lower the signal;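 also: IL-8 protein level quantified by ELISA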
[12] = read-out: Human Leukocyte Antigen - DR isotype (HLADR), HLA-DRA (gene 3122); test: BSK_CASM3C_HLADR: BioMAP Diversity Plus: CASM3C Assay for Human Leukocyte Antigen - DR isotype (HLADR) Biomarker Activity (AID 2283043); conditions: primary human coronary artery smooth muscle cells; actives raise or lower the signal;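 also: cell-surface HLA-DR protein level quantified by ELISA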
[13] = read-out: Macrophage colony-stimulating factor (MCSF), CSF1 (gene 1435); test: BSK_CASM3C_MCSF: BioMAP Diversity Plus: CASM3C Assay for Macrophage colony-stimulating factor (MCSF) Biomarker Activity (AID 2283044); conditions: primary human coronary artery smooth muscle cells; actives raise or lower the signal;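 also: M-CSF protein amount quantified by ELISA after 24 h exposure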
[14] = read-out: Low-density lipoprotein receptor (LDLR), LDLR (gene 3949); test: BSK_CASM3C_LDLR: BioMAP Diversity Plus: CASM3C Assay for Low-density lipoprotein receptor (LDLR) Biomarker Activity (AID 2283045); conditions: primary human coronary artery smooth muscle cells; actives raise or lower the signal;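 also: LDLR protein level on the cell surface quantified by ELISA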
[15] = read-out: Monocyte Chemoattractant Protein-1 (MCP1), CCL2 (gene 6347); test: BSK_CASM3C_MCP1: BioMAP Diversity Plus: CASM3C Assay for Monocyte Chemoattractant Protein-1 (MCP1) Biomarker Activity (AID 2283046); conditions: primary human coronary artery smooth muscle cells; actives raise or lower the signal;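 also: MCP-1 level quantified by ELISA 24 h after dosing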
[16] = BSK_CASM3C_Proliferation: Cell Proliferation Assessment in the BioMAP Diversity Plus: CASM3C Assay (AID 2283047); conditions: primary human coronary artery smooth muscle cells;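 also: sulforhodamine B total protein stain as relative cell number at 560 nm; sub-confluent cells exposed 48 h before staining; fitted both ways against DMSO so gain or loss of cell number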
[17] = read-out: Monokine induced gamma interferon (MIG), CXCL9 (gene 4283); test: BSK_CASM3C_MIG: BioMAP Diversity Plus: CASM3C Assay for Monokine induced gamma interferon (MIG) Biomarker Activity (AID 2283048); conditions: primary human coronary artery smooth muscle cells; actives raise or lower the signal;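 also: MIG protein level measured by ELISA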
[18] = read-out: serum amyloid A (SAA), SAA1 (gene 6288); test: BSK_CASM3C_SAA: BioMAP Diversity Plus: CASM3C Assay for serum amyloid A (SAA) Biomarker Activity (AID 2283049); conditions: primary human coronary artery smooth muscle cells; actives raise or lower the signal;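 also: SAA protein level quantified by ELISA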
[19] = read-out: Transforming growth factor beta 1 (TGFb1), TGFB1 (gene 7040); test: BSK_BE3C_TGFb1: BioMAP Diversity Plus: BE3C Assay for Transforming growth factor beta 1 (TGFb1) Biomarker Activity (AID 2283036); conditions: primary human bronchial epithelial cells; actives raise or lower the signal
Outline: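 Human primary bronchial epithelial cells (BE3C system) were dosed with chemical and TGF-b1 levels measured by ELISA at 24 h. Activity was fitted bidirectionally relative to DMSO negative control as baseline.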

[20] = read-out: Monokine induced gamma interferon (MIG), CXCL9 (gene 4283); test: BSK_BE3C_MIG: BioMAP Diversity Plus: BE3C Assay for Monokine induced gamma interferon (MIG) Biomarker Activity (AID 2283035); conditions: primary human bronchial epithelial cells; actives raise or lower the signal;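 also: MIG protein measured by ELISA in BE3C cultures after 24 h of dosing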
Outline: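 ELISA read-out of MIG in human lung bronchial epithelial primary cultures, 24 h post-dosing. Bidirectional curve fit vs DMSO baseline.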

Measured: AC50

COS(=O)(=O)OC
not listed: [19] | [20]
inactive: all other assays above

Sc1ccccc1
not listed: [19] | [20]
inactive: all other assays above

O=S(=O)(O)C(F)(F)C(F)(F)C(F)(F)C(F)(F)C(F)(F)C(F)(F)F
not listed: [19] | [20]
inactive: all other assays above

COc1ccc(O)c(C(C)(C)C)c1
inactive: [1] | [2] | [3] | [4] | [5] | [6] | [7] | [8] | [9] | [10] | [11] | [12] | [13] | [14] | [15] | [16] | [17] | [18]
active: [11] 5.43 µM | [17] 3.97 µM

C=CC(=O)NCNC(=O)C=C
not listed: [19] | [20]
inactive: all other assays above

ClC(Cl)=C(c1ccc(Cl)cc1)c1ccc(Cl)cc1
active: [1] 32.8 µM | [2] 34.9 µM | [4] 28.6 µM | [7] 13.1 µM | [12] 20 µM | [13] 20 µM | [16] 29.1 µM
not listed: [19] | [20]
inactive: all other assays above

Clc1ccc(C(c2ccccc2Cl)C(Cl)(Cl)Cl)cc1 (centres undefined)
active: [1] 21.2 µM | [2] 17.2 µM | [12] 17.6 µM | [13] 13.8 µM | [14] 14.3 µM | [15] 23.7 µM | [16] 20.1 µM
not listed: [4] | [18] | [19] | [20]
inactive: all other assays above

CCCCCCCCCC[N+](C)(C)CCCCCCCCCC
active: [1] 6.83 µM | [2] 2.01 µM | [3] 4.45 µM | [5] 5.48 µM | [19] 5.35 µM | [6] 3.71 µM | [7] 5.43 µM | [8] 5.55 µM | [9] 4.9 µM | [10] 3.61 µM | [11] 5.54 µM | [12] 4.72 µM | [13] 3.08 µM | [14] 5.09 µM | [15] 4.41 µM | [16] 2.67 µM | [17] 8.03 µM | [18] 5.46 µM

CCC(C)c1cc([N+](=O)[O-])cc([N+](=O)[O-])c1O (centres undefined)
inactive: [8] | [9] | [11] | [13] | [14] | [15] | [17] | [18]
active: [1] 11.5 µM | [2] 8.81 µM | [3] 20 µM | [4] 9.62 µM | [5] 1.87 µM | [6] 1.39 µM | [7] 4.72 µM | [10] 1.28 µM | [12] 14.6 µM | [16] 33.7 µM

C[C@]12CCC(=O)C=C1CC[C@@H]1[C@@H]2CC[C@]2(C)C(=O)CC[C@@H]12
active: [14] 4.9 µM
not listed: [1] | [20]
inactive: all other assays above

Cc1cccc([N+](=O)[O-])c1
not listed: [2]
inactive: all other assays above
